In PubChem BioAssay (NCI):
The panel holds about 83,000 compounds, 20% with a hit somewhere; the sample as a whole holds those more often.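 Testing used 96-well plates and a 48-hour single-concentration exposure. Example: -40 means 40% of the starting cells died.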 A number with no mark means an inactive call. Active and inactive are the calls of the source. The calls were made as follows: active = growth percent below 10; inactive = the rest.

Experiments:
Assay in all cases: NCI-60 one-dose screen, 48 h (100 = growth as untreated, 0 = no growth, -100 = all killed)
[1] = tested on: SK-MEL-2 melanoma; conditions: 10 µM
[2] = tested on: EKVX NSCLC; conditions: 10 µM unless noted
[3] = tested on: SN12C renal; conditions: 10 µM unless noted
[4] = tested on: TK-10 renal; conditions: 10 µM unless noted
[5] = tested on: ACHN renal; conditions: 10 µM unless noted
[6] = tested on: A498 renal; conditions: 10 µM unless noted
[7] = tested on: CCRF-CEM leukemia; conditions: 10 µM unless noted
[8] = tested on: MOLT-4 leukemia; conditions: 10 µM unless noted
[9] = tested on: UO-31 renal; conditions: 10 µM unless noted
[10] = tested on: CAKI-1 renal; conditions: 10 µM unless noted

Structure (SMILES) | growth [1] | growth [2] | growth [3] | growth [4] | growth [5] | growth [6] | growth [7] | growth [8] | growth [9] | growth [10]
O=C(c1ccccc1)C(c1ccccc1)N1CCOCC1 (stereo not given) | 91.1% | 99% | 101% | 90% | 106% | 111% | 91.2% | 94.3% | – | –
CC(C)C1CCC(C)C(C2(C#N)C(N)=NC(N)=C2C#N)C1=O (stereo not given) | 109% | 94.4% | 100% | 115% | 107% | 105% | 103% | 96.1% | – | –
CCc1nc2cc(/C=C/C(=O)NO)ccc2c(=O)n1CCc1ccc(OC)cc1 | 47.4% | 40.8% | – | 2.16% (active) | 9.54% (active) | -4.17% (active) | 10.2% | 5.41% (active) | 20.6% | 13.4%
Cc1ccc2oc(=O)cc(-c3cc(-c4cc5ccccc5oc4=O)nc(N)c3C#N)c2c1 | 87.2% | 79% | 68.2% | 71.9% | 41.6% | 80.1% | 93.7% | 93.9% | – | –
CC1(O)CCC2CC3OC3(C)CCC3OC3(C)C(O)CC1C2(C)C (stereo not given) | 103% | 87.8% | 103% | 107% | 101% | – | 91.5% | 106% | – | 99.2%
CCN1/C(=C/C=C/c2n(-c3ccccc3)c3ccc(-c4nc5ccccc5s4)cc3[n+]2CC)N(c2ccccc2)c2ccc(-c3nc4ccccc4s3)cc21 | -23.5% (active) | 9.19% (active) | -2.95% (active) | -2.12% (active) | -3.27% (active) | -12.7% (active) | 24.5% | 16.5% | – | –
CC(N)C(Cc1ccccc1)c1ccc(Cl)cc1 (stereo not given) | 96.7% | 91.6% | 90.7% | 89.5% | 97% | – | 91.2% | 76.4% | – | 79.1%
Cc1ccsc1C(NC(=O)c1ccccc1)c1cc(Cl)c2cccnc2c1O (stereo not given) | 12.6% | 18.2% | 23.2% | 27.6% | 10.8% | – | 9.96% (active) | 14.6% | – | 15.7%
ClCc1ccc(-c2ccc(Cn3cnc4nc(Cl)nc(Cl)c43)cc2)cc1 | 65.8% | 82.7% | -29.8% (active) | -28.4% (active) | 5.65% (active) | – | -48.5% (active) | -42.5% (active) | – | -93.6% (active)
COC(=O)CCCNc1c(-c2c(O)c(O)cc3c(O)c(-c4c(C)cc5c(-c6nc7ccccn7c6NCCCC(=O)OC)c(O)c(O)cc5c4O)c(C)cc23)nc2ccccn12 | 60.1% | 61.8% | 21.7% | 64.4% | 78.7% | 32.1% | 27.4% | 15.7% | – | –
COc1ccc(CCCc2c3[n+](cc4c(OC)c(OC)ccc24)CCc2cc4c(cc2-3)OCO4)cc1 | 60.1% | 78.3% | 69% | 66.4% | 96.2% | – | 64.7% | 76.8% | – | 98.3%
Nc1ncnc2c1ccn2-c1cccc(NC(=O)c2ccc(N3CCOCC3)c(C(F)(F)F)c2)c1 | 37.7% | 56% | 47.8% | – | 30.9% | 63.3% | 20.5% | 47.8% | – | 26.3%
O=C1C=CC2(NN=C(c3ccccc3)N2c2cccc(Cl)c2)c2cccc(O)c21 (stereo not given) | – | 76.2% | 41.6% | 118% | 45.6% | 89.1% | 70.9% | 67.6% | 33.3% | 90.7%
O=S1(=O)OC(c2cc(Cl)c(O)c(Br)c2)(c2cc(Cl)c(O)c(Br)c2)c2ccccc21 | – | 110% | 90.6% | 93% | 103% | 86.5% | 93.6% | 92.4% | 76.5% | 107%
CC(C)(C)c1ccc(Cn2cc(CSc3nc4ccccc4s3)nn2)cc1 | – | 98.3% | 90.8% | 88.7% | 97.2% | 87% | 95% | 95.7% | 65.2% | 82.9%
CCCCCCCCCNCCCCCCCCC | – | 81.9% | 59.5% | 70.4% | 81.5% | 88.9% | 23.7% | 49.7% | 36.4% | 42%
Cc1[nH]n(C(N)=S)c(=O)c1N=Nc1ccc(S(=O)(=O)Nc2ccncn2)cc1 | – | 120% | 97.6% | 126% | 106% | 87.4% | -34.3% (active) | 106% | 84.6% | 155%
Nc1nc(Nc2ccccc2)c(C=Nc2ccccc2)c(=O)[nH]1 | – | 89.1% | 91% | 116% | 83.4% | 86.3% | 92.1% | 81.2% | 61% | 68%
CC(=O)C1CC(C)CCC1C(C)C (stereo not given) | – | 106% | 83.8% | 83.2% | 87.8% | 92.4% | 70.5% | 83.1% | 67.4% | 122%
CC[C@@H]1C(=O)N(C)c2cnc(Nc3ccc(C(=O)NC4CCC(N5CCN(CC6CC6)CC5)CC4)cc3OC)nc2N1C(C)C (stereo not given in full) | – | 21.2% | 7.06% (active) | 19.9% | -3.77% (active) | -51.8% (active) | 0.0303% (active) | -19.6% (active) | -52.3% (active) | 10.6%
Cc1cc(-c2cc(OC(=O)c3ccccc3)ccc2Cl)cc2nnc(Nc3ccc(OCCN4CCCC4)cc3)nc12 | – | 92.3% | 66.3% | 89.7% | 74.2% | 94.3% | 3.09% (active) | 73.1% | 73.9% | 86.3%
COC(=O)N[C@@H](C)CNc1nccc(-c2cn(C(C)C)nc2-c2cc(Cl)cc(NS(C)(=O)=O)c2F)n1 | – | 63.1% | 66.9% | 52% | 28% | 31.9% | 89.8% | 67.4% | 16.9% | 34.2%
COc1cc(N2CCC(N3CCN(C)CC3)CC2)ccc1Nc1ncnc(Nc2ccccc2S(=O)(=O)C(C)C)n1 | – | 105% | 107% | 108% | 98.5% | 114% | 92.9% | 89.9% | 98.7% | 104%
Cc1cc(-c2cc(O)ccc2Cl)cc2nnc(Nc3ccc(OCCN4CCCC4)cc3)nc12 | – | -81.1% (active) | -79.2% (active) | -82.1% (active) | -92.7% (active) | -68.9% (active) | -51.9% (active) | -42.9% (active) | -87.3% (active) | -83% (active)
Clc1ccc(/C=C/c2cc(N3CCOCC3)c3cc(Cl)c(Cl)cc3n2)cc1 | 104% | – | 20.1% | 92.8% | 94.3% | 67.7% | 4.25% (active) | 1.45% (active) | 12.5% | 78.6%
CNC(=O)c1ccccc1Nc1nc(Nc2ccc3c(c2OC)CCC[C@H](N2CCN(CCO)CC2)C3)ncc1Cl | – | 11.8% | 7.63% (active) | 26.2% | 5.75% (active) | -64.3% (active) | 7.29% (active) | -23.5% (active) | 6.91% (active) | -26.6% (active)
C#Cc1cccc(Nc2ncnc3cc(OC)c(OCCCCCCC(=O)NO)cc23)c1 | – | 25% | 5.37% (active) | -48% (active) | -30.1% (active) | -86.3% (active) | 3.23% (active) | -1.32% (active) | -16.8% (active) | -68.6% (active)
Cc1cc(O)cc(-c2c(-c3ccnc(-c4cccnc4)c3)cnn2C)c1 | – | 89.5% | 58.9% | 51% | 39.5% | 5.82% (active) | 61.7% | 54.8% | 36.1% | 42.3%
COc1cc2c(c(OC)c1)C1c3ccccc3NC(=O)N1CC2 (stereo not given) | – | 42.1% | 39% | 49.5% | 44.9% | -7.8% (active) | 10.7% | 30.6% | 36.8% | 34.3%
